Source: PubChem BioAssay (NCI)
Compounds without any hit were thinned out: in the full panel of roughly 79,000, 15% have a hit. Unmarked numbers belong to inactive results. Activity calls are given as the source filed them. No stated cut-off is given here; in the data, active means growth inhibition above about 70%; inactive means the rest.

Experiment: NCI Yeast Anticancer Drug Screen. Data for the sgs1 mgt1 strain (AID 161);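 further: 0% = growth of cultures given vehicle only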
Details: S. cerevisiae sgs1 mgt1 strain, at 5.0 µM (retest, dose inferred, filed as 0.5), hits give high values
In short: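 Read-out: growth inhibition vs vehicle controls. Cells: mutant yeast strain deficient in DNA damage repair.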

Structure (SMILES)	growth inhibition
CC12CCC(=O)C=C1CCC1C2CCC2(C)C(O[Si](C)(C)OC3CCC4C5CCC6=CC(=O)CCC6(C)C5CCC34C)CCC12 (stereo unspecified)	0%
CC1=C[C@H]2O[C@H]3C[C@H]4OC(=O)/C=C\C=C\C(=O)OCC[C@@H](C)[C@H](O)C(=O)OC[C@@]2(CC1)[C@@]4(C)[C@]31CO1	100% (active)
CCCCCCCC[As](C)(=O)O	-67%
OC1C2[C@@H](O)CCCN2C[C@@H](O)[C@H]1O (stereo partly specified)	5%
COC1(O[C@H]2CC[C@H]3[C@@H]4CCC5=CC(=O)CC[C@]5(C)[C@H]4CC[C@]23C)CCCCC1	-30%
O=[N+]([O-])c1ccc(CS(=O)(=O)C(Cl)(Cl)Cl)o1	16%
CC([CH2][Hg][Cl])c1ccccc1 (stereo unspecified)	100% (active)
CC(C)CC[CH2][Pb]([CH2]CCC(C)C)([CH2]CCC(C)C)[O]C(=O)C(Cl)(Cl)Cl	17%
COC1OC(OC)[CH]([Hg][Cl])C1OC (stereo unspecified)	99% (active)
S=C=[N][Sn]([N]=C=S)([c]1ccccc1)[c]1ccccc1.c1ccc2nc(-c3ccc4ccccc4n3)ccc2c1	84% (active)
CSCCC([NH-])C(=O)O.CSCCC([NH-])C(=O)O.[Zn+2] (stereo unspecified)	2%
C[PH+](C)C.C[PH+](C)C.[Au]	59%
O=C(O)C(Br)C(Br)C(=O)O.[Ag] (stereo unspecified)	99% (active)
CCC1CN1P(=O)(Oc1ccccc1)N1CC1CC (stereo unspecified)	-1%
CCCCCc1cc(O)c(CCCC)c(O)c1	-43%
N#CC(Cl)(Cl)CCl	4%
